# PubChem BioAssay AID2315 (National Center for Advancing Translational Sciences (NCATS), 2010)
# Hit rate of the full screen: of about 290,000 compounds, about 27,000 (9.3%) were called active. Cut-off read from the data, not from the text of the source: active = inhibition mostly above about 28% (no sharp cut-off); inactive = mostly below about 43%. Only a selection was taken, and actives are over-represented in it overall.
# Test: A qHTS for Small Molecule Inhibitors of Shiga Toxin; note: 0% is about no effect
# Conditions: Vero cells, Shiga toxin protein synthesis inhibition reporter; at 38.7 µM, hits give high values
row,Compound,inhibition
1,CCc1ccccc1NC(=O)c1cc(-c2ccc3c(c2)OCO3)on1,25.8% (inactive)
2,O=C(NCc1ccc2c(c1)OCO2)C(=O)NCC1OCCN1S(=O)(=O)c1ccc(F)cc1 (configuration not stated),-4.86% (inactive)
3,O=C(O)CC/C(=C\c1cc2c(cc1Br)OCO2)c1nc2ccccc2s1,-7.28% (inactive)
4,Cc1cc(C)cc(N(CC(=O)N2CC=C(c3ccccc3)CC2)S(=O)(=O)c2c(C)noc2C)c1,-8.45% (inactive)
5,COc1ccc(-c2ocnc2C(=O)Nc2ccc3c(c2)CCC3)cc1,-10.8% (inactive)
6,Cc1cc(Cl)ccc1OCCCC(=O)NCc1ccncc1,14.6% (inactive)
7,CCN(CC)S(=O)(=O)c1ccc(N2CCN(C)CC2)c(NC(=O)Nc2ccccc2F)c1,19.8% (inactive)
8,COc1ccc(Cl)cc1NS(=O)(=O)c1cccc(C(=O)NCC2CCCO2)c1 (configuration not stated),-3.5% (inactive)
9,O=C(CN1C(=O)COc2ccc(Cl)cc21)N1CCOCC1,-1.98% (inactive)
10,C=CCNC(=O)c1ccc(C)c(Br)c1,19.7% (active)
11,COc1cccc2sc(NNC(=O)c3nc4ccccc4s3)nc12,19.2% (inactive)
12,C/C(=N/NC(=O)c1cc(Cl)ccc1O)C12CC3CC(CC(C3)C1)C2,25.6% (inactive)
13,CC(C)Oc1ccc(Oc2ccc(C(F)(F)F)cn2)cc1,1.31% (inactive)
14,COc1ccc(C(C(=O)NC2CCCC2)N(CCCO)C(=O)Cn2nnc(-c3ccc(C)o3)n2)cc1 (configuration not stated),-6.08% (inactive)
15,CN(Cc1cnccn1)C(=O)c1cc(COc2cccc(C(F)(F)F)c2)on1,60.3% (active)
16,Cc1ccc(OCC(=O)Nc2ccccc2C(=O)NC2CC2)cc1C,-4.84% (inactive)
17,Cc1ccc(C(=O)NC(=S)Nc2ccc(N3CCOCC3)cc2)cc1,30% (inactive)
18,Cc1ccc(CN2CCN(c3ncccn3)CC2)c(C)c1,6.99% (inactive)
19,CN(C)Cc1c(C(=O)N/N=C/c2ccccc2OCc2ccc(F)cc2)nnn1-c1nonc1N,-7.12% (inactive)
20,Cc1ccc(CC(=O)Nc2cccc(C#N)c2)cc1,25.6% (inactive)
21,Cc1nc2ccccc2nc(C)c1=NOCc1ccc(Cl)cc1Cl,112% (active)
22,O=C(CSc1ncnc2c1oc1ccccc12)NC1CCCC1,-5.84% (inactive)
23,O=C(Nc1ccccc1C(=O)N1CCCCCC1)c1ccccc1Cl,-4.45% (inactive)
24,CC(=O)c1ccccc1OCc1ccc(C(=O)c2ccccc2)cc1,10.9% (inactive)
25,S=C(NCCc1ccccc1)Nc1ccccc1,57.4% (active)

row,Compound,inhibition
1,CCc1cccc(NC(=O)C2CCCN(S(=O)(=O)c3ccc4[nH]c(=O)ccc4c3)C2)c1 (configuration not stated),-5.44% (inactive)
2,COC(=O)CCC(=O)N1CCCC(CO)(Cc2ccccc2)C1 (configuration not stated),110% (active)
3,CCOC(=O)c1ccc(-n2c(CCC(=O)O)ccc2-c2ccccc2)cc1,1.31% (inactive)
4,CC(O)c1ccc(OCCN(C)c2ccccn2)cc1 (configuration not stated),87.4% (active)
5,CNC(=S)N1N=C(c2ccccc2)CC1c1ccc(Br)cc1 (configuration not stated),34.3% (active)
6,CC1CC(C)CN(C(=O)C2CC(=O)N(c3ccc(F)cc3)C2)C1 (configuration not stated),-7.56% (inactive)
7,CNc1nc(Nc2ccc(C)c(Cl)c2)nc(N)c1[N+](=O)[O-],68.3% (active)
8,S=C(NN=C1CCN(Cc2ccccc2)CC1)NC1CCCCC1,9.13% (inactive)
9,CCOc1ccc(NC(=S)N2CCCCCC2)cc1,29.7% (inactive)
10,Cc1cc(C)cc(NC(=O)CCN2C(=O)c3ccccc3C2=O)c1,-3.25% (inactive)
11,Cc1ccc(SCc2c(C(=O)N/N=C/C3CC=CCC3)nnn2-c2nonc2N)cc1 (configuration not stated),-9.77% (inactive)
12,Cc1cccc(N(C(=O)c2csnn2)C(C(=O)NCc2ccccc2)c2ccncc2)c1 (configuration not stated),-9.04% (inactive)
13,COc1ccccc1-n1cnc2cc(NS(=O)(=O)c3ccccc3)ccc21,60.3% (active)
14,CCn1c(SCC(=O)NC2CC2)nnc1-c1ccncc1,6.57% (inactive)
15,Cc1ccc(NC(=O)C2CC2c2ccccc2)cc1 (configuration not stated),32% (active)
16,COc1ccc(C)cc1NC(=O)NCCCCc1ccccc1,14.6% (inactive)
17,COc1ccc(-c2cc(=O)oc3cc(OCC(=O)N(C)C4CCS(=O)(=O)C4)ccc23)cc1 (configuration not stated),-5.59% (inactive)
18,O=C(NCCCn1ccnc1)c1ccccc1F,-3% (inactive)
19,O=C1CSC(=S)N1c1ccc(Cl)c(Cl)c1,24.6% (inactive)
20,O=C(Nc1ccc(Br)cn1)c1ccc([N+](=O)[O-])cc1Cl,119% (active)
21,CCCc1nnc(NC(=O)c2cccs2)s1,39% (inactive)
22,COc1ccc(CN(C)C(=O)Cc2c[nH]c3ccccc23)c(OC)c1OC,-4.06% (inactive)
23,COc1ccc(S(=O)(=O)n2cnc3ccccc32)c(C)c1,-9.95% (inactive)
24,O=C(NC1CCCC1)C(c1ccco1)N(C(=O)c1ccco1)c1ccc(F)cc1 (configuration not stated),8.42% (inactive)
25,COc1cc(NC(=O)CSc2ccc(-c3cccnc3)nn2)cc(OC)c1,15.3% (inactive)

row,Compound,inhibition
1,Cc1nc(-c2ccc(Cl)cc2)sc1C(=O)NN,-18.4% (inactive)
2,COc1ccc(NC(=O)CCn2ccnc2)c(OC)c1,-6.3% (inactive)
3,CCOc1cc(/C=N/NC(=O)c2cc(-c3ccccc3)nc3ccccc23)ccc1O,46.8% (active)
4,COc1cccc(C(=O)N/N=C(\C)c2cccc(NC(=O)c3ccc(F)cc3)c2)c1OC,77.4% (active)
5,O=C(CC1C(=O)NCCN1CC(c1ccccc1)c1ccccc1)NCC1CCOCC1 (configuration not stated),16.2% (inactive)
6,O=C1NN(c2ccccc2)C(=O)/C1=C/c1ccc(-c2cccc(C(=O)O)c2)o1,18.2% (inactive)
7,CC(=O)N1CCc2cc(S(=O)(=O)NC3CCCCC3)ccc21,-2.55% (inactive)
8,Cc1cccc(-n2cnc(C(=O)NNC(=S)Nc3ccccc3)c2)n1,-10.7% (inactive)
9,CN(CC(=O)Nc1ccc(Cl)cc1)C(=O)CNC(=O)c1ccc2ccccc2c1,121% (active)
10,Cc1nc(-c2ccccc2)sc1C(=O)/C=C/N(C)C,127% (active)
11,COc1ccc(-c2csc(Nc3ccccn3)n2)cc1,48% (active)
12,O=C(Nc1ccccc1F)c1ccccc1-c1ccccc1,7.36% (inactive)
13,CSc1ccccc1OCc1cc(C(=O)N2C[C@H]3CC[C@H]2C3)no1,108% (active)
14,O=C1c2ccccc2C(=O)C1c1ccccc1F,-16.3% (inactive)
15,O=C(OCc1ccc([N+](=O)[O-])cc1)c1ccccn1,1.67% (inactive)
16,CCOc1ccc(C(=O)Nc2ccc(S(=O)(=O)NCC3CCCO3)cc2)cc1OCC (configuration not stated),12.5% (inactive)
17,Cc1ccc(CN2CCC(n3nccc3NC(=O)CCCc3ccccc3)CC2)o1,21.2% (inactive)
18,COc1ccc(/C(C)=N\NC(=O)c2ccc(-c3ccccc3)cc2)c(F)c1,2.19% (inactive)
19,COc1cccc(N(CC(=O)NC2CCCC2)C(=O)Cn2nnc(-c3ccc(C)o3)n2)c1,5.05% (inactive)
20,Cc1cccc(C(=O)OC(C)CN2CCCC2)c1 (configuration not stated),5.97% (inactive)
21,CC(=O)Nc1ccc(S(=O)(=O)Nc2nc(-c3ccc(C(C)(C)C)cc3)cs2)cc1,-13.5% (inactive)
22,COc1ccc(NC(=O)CCNC(=O)Cn2cnc3sc4c(c3c2=O)CCCC4)cc1OC,7.2% (inactive)
23,COc1ccc(NC(=O)N2CCC3(CC2)OCCO3)c(OC)c1,13.6% (inactive)
24,COc1ccccc1NC(=O)CSc1nnc(CNC(=O)c2ccccc2F)o1,15.5% (inactive)
25,CC(C)n1c(COc2ccccc2)nc2ccccc21,-5.6% (inactive)

row,Compound,inhibition
1,O=C1c2ccccc2S(=O)(=O)N1Cc1c(F)cccc1Cl,-12.9% (inactive)
2,COCCn1c(SCC(=O)Nc2nc(C)cs2)nnc1C(C)C,-5.99% (inactive)
3,COC(=O)c1[nH]c2ccccc2c1NC(=O)CN1CCCc2ccccc21,25.1% (inactive)
4,CCN(C(=O)CSc1ncn[nH]1)c1cccc2ccccc12,9.31% (inactive)
5,O=C(O)CCCC(=O)N1N=C(c2ccco2)CC1c1ccco1 (configuration not stated),-14% (inactive)
6,COc1ccc(C(=O)N[C@H](C(=O)NCc2ccccc2)C(C)C)cc1,2.84% (inactive)
7,COc1ccc(N2CCN(C(=O)Cn3cnc4sc(C)c(S(=O)(=O)N5CCOCC5)c4c3=O)CC2)cc1,-21.2% (inactive)
8,O=C(NC1CCCC1)C(=O)c1c[nH]c2ccccc12,60.6% (active)
9,COc1ccc(Oc2coc3cc(OC(=O)c4cncc(Br)c4)ccc3c2=O)cc1,31.4% (inactive)
10,Cc1cc(N/N=C/c2ccccc2F)c2ccccc2n1,26.9% (inactive)
11,CC1CCN(C(=O)Cn2nnnc2CN2CCOCC2)CC1,15.5% (inactive)
12,Cc1ccc(/C=N/NC(=O)CN2CCN(Cc3ccccc3)CC2)s1,14.8% (inactive)
13,O=C(NCCS(=O)(=O)N1CCN(c2ccccc2F)CC1)c1ccc(Br)o1,-0.576% (inactive)
14,COCCN(C(=O)CCC(=O)Nc1nccs1)C(C(=O)NCCC(C)C)c1ccc(F)cc1 (configuration not stated),-13.9% (inactive)
15,O=C(NC1CCCC1)C1CCN(C(=O)Nc2cccc(Cl)c2)CC1,-5.04% (inactive)
16,CSc1ncc(Cl)c(C(=O)Nc2cc(C)ccc2C)n1,-0.876% (inactive)
17,CC(C)=NN1C(=O)c2ccccc2NC1(C)C,91.4% (active)
18,CC(NC(=O)CCCC1CCCCC1)c1ccc(S(N)(=O)=O)cc1 (configuration not stated),-5.49% (inactive)
19,O=C(Nc1cccc(Cl)c1)Nc1nnc(-c2ccccc2)o1,-12.3% (inactive)
20,COc1cccc(-c2nc(S(=O)(=O)c3ccccc3)c(N3CCOCC3)o2)c1,20.2% (inactive)
21,O=C(O)c1ccc(NC(=O)c2ccc(COc3ccc(Cl)cc3)o2)cc1,-8.9% (inactive)
22,Cc1cc(C)c2c3c(sc2n1)C(c1ccccc1)C(C#N)=C(N)O3 (configuration not stated),16.2% (inactive)
